The values below come from PubChem BioAssay (NCI).

What all share (test): NCI-60 one-dose screen, 48 h (100 = growth as untreated, 0 = no growth, -100 = all killed)
What all share (details): 10 µM

Assay [1] deals with NCI-H23 lung.
Assay [2] deals with NCI-H226 lung.
Assay [3] deals with HOP-62 NSCLC.
Assay [4] relates to NCI-H460 lung.
Assay [5] has as its system HOP-92 NSCLC.
For assay [6], the system named is NCI-H522 lung.
Assay [7] concerns A549/ATCC NSCLC.
In assay [8] the test system is 786-0 renal.
In assay [9] the test system is COLO 205 colon.

The structures appear in SMILES notation. Compounds without any hit were thinned out: in the full panel of roughly 83,000, 20% have a hit.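 Treatment: one concentration, 48 hours, 96-well format. Scoring: percent growth, with anything below 10 considered active.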 Unmarked numbers belong to inactive results. Calls of active or inactive are those of the source.

As to `COc1cccc(C2C(C#N)=C(N)Oc3cc(N)ccc32)c1` (configuration not stated), the growth in assay [1] was 37.8%; in assay [2], 70%; in [3] it was 45.4%; in [4], 11.9%; in assay [5] it was 36.9%; in [6], -0.592% (active). Besides, the growth was 20.2% in assay [7], 53.9% in [8] and 18.1% in [9].
As for `CNC(=O)c1cn(C2CC2)c2cc(N3CCN(C(=O)c4cc(OC)c(OC)c(OC)c4)CC3)c(F)cc2c1=O`, the growth in assay [1] is 93.7%; in assay [2], 93%; in assay [3], 90.8%; in [4], 106%; in [5], 92.3%; in assay [6], 90%. Besides, the growth in assay [7] is 94.6%; in assay [8], 93.4%; in assay [9], 105%.
For the compound `CNS(=O)(=O)Oc1ccc(-c2sc3cc(OS(=O)(=O)NC)ccc3c2C(=O)c2ccc(OCCN3CCCCC3)cc2)cc1`, the growth in assay [1] is 65.6%; in assay [2], 84.4%; in assay [3], 79.8%; in [4], 42.4%; in [5], 64.2%; in [6], 78.7%. For the same compound, the growth was 62.4% in assay [7], 73.5% in assay [8] and 77.9% in [9].
With `C(=N\Nc1ncnc2sc3c(c12)CCNC3)/c1cccc2ccccc12`, the growth in [1] is 98.9%; in assay [2] it was 97.1%; in assay [3], 79.9%; in [4] it was 62.8%; in assay [5], 93.4%; in assay [6] it was 97%. Moreover, the growth is 67.6% in assay [7], 59.5% in assay [8] and 63.5% in [9].
For the compound `COc1ccc(-c2n[nH]nc2-c2cc(OC)c(OC)c(OC)c2)cc1`, the growth is 10.8% in assay [1]; 63.2% in assay [2]; 46.2% in assay [3]; 2.7% (active) in [4]; -1.89% (active) in assay [5]; -24.5% (active) in assay [6]. Further, the figures for the growth in assay [7], in assay [8] and in assay [9] were 20.4%, 16.9% and -18.5% (active), respectively.
With `O=C(Cn1cc(CO)nn1)Nc1nc2ccccc2s1`, the growth in assay [1] is 101%; in [2], 103%; in [3], 101%; in [4], 106%; in [5], 106%; in assay [6] it was 93.7%. For the same compound, the growth in assay [7] was 97.2%; in assay [8], 103%; in assay [9], 111%.
Turning to `CNC(=O)c1cc(Oc2ccc3c(c2)sc2nc(-c4ccc(N)cc4)cn23)ccn1`, the growth in assay [1] was 35%; in [2], 61.8%; in assay [3], 46.8%; in assay [4], 10.1%; in [5], 58.4%; in assay [6], -22.6% (active). The growth in assay [7] was 24.5%; in [8], 19.4%; in assay [9] it was -11.1% (active).
For the compound `O=C1CSC(=S)N1/N=C/c1ccc(Cl)s1`, the growth in [1] is 90.3%; in [2] it was 106%; in assay [3], 95.4%; in assay [4], 107%; in [5], 110%; in [6] it was 96.2%. Further, the growth in assay [7] was 103%; in [8], 102%; in [9], 107%.
On to `COc1cc(C(=O)N2CCN(c3cc4c(cc3F)c(=O)c(C(=O)NO)cn4C3CC3)CC2)cc(OC)c1OC`, for which the growth in assay [1] is 94.9%; in assay [2], 95.1%; in assay [3], 97%; in assay [4], 105%; in [5], 99.1%; in assay [6], 87.4%. Further, the growth in assay [7] was 99%; in [8] it was 93.6%; in assay [9], 104%.
As to `CCOC(=O)c1cc(C(=O)c2cc(OC)cc(OC)c2)n2ncc3ccccc3c12`, the growth in assay [1] was 41.9%; in assay [2] it was 59.1%; in assay [3], 42.6%; in assay [4], 7.07% (active); in assay [5] it was 32.4%; in assay [6], 2.64% (active). In addition, the growth is 17.9% in assay [7], 5.34% (active) in [8] and 19.1% in assay [9].
For the compound `COc1cc(-c2nn(-c3cccc(NC(=O)CCN4CCN(Cc5ccccc5)CC4)c3)cc2-c2ccncc2)ccc1Cl`, the growth in [1] was 20.8%; in [2], 54%; in assay [3], 24%; in [4], 1.48% (active); in [5], -0.56% (active); in assay [6], -31.4% (active). For the same compound, the growth in assay [7] is 11.6%; in assay [8], -59.9% (active); in assay [9], -50.9% (active).
Turning to `C/C=C/C1=CN2C(=O)c3cc(OC4OC(C)C(NC)C(C)(O)C4O)c(C)c(O)c3N=C[C@@H]2C1` (some centres not stated), the growth is -43.7% (active) in assay [1]; 3.31% (active) in [2]; -7% (active) in assay [3]; -13.8% (active) in [4]; -17.8% (active) in assay [5]; -28.5% (active) in assay [6]. The growth is 5.24% (active) in assay [7], -25% (active) in assay [8] and -49.2% (active) in assay [9].
`O=C1c2ccccc2C(=O)N1CCCCNc1ccccc1`: the growth is 104% in assay [1]; 91.7% in assay [2]; 122% in assay [3]; 89.3% in assay [4]; 106% in assay [5]; 101% in [6]. In addition, the growth in assay [7] was 78.2%; in [8], 63.7%; in [9] it was 114%.
Take `CN(C)CCCSc1ccccc1NC1=C(Cl)C(=O)C(Nc2ccccc2SCCCN(C)C)=C(Cl)C1=O`: the growth in assay [1] was -43.4% (active); in [2], 93.5%; in [3], 118%; in assay [4] it was 103%; in assay [5] it was 79%; in assay [6], -78.2% (active). Also, the growth is 101% in assay [7], 42.9% in assay [8] and 17.9% in assay [9].
As for `CCN(CC)CC(=O)N(CC)c1ccc(C)c(Cl)c1`, the growth is 103% in [1]; 99.8% in assay [2]; 91% in assay [3]; 104% in [4]; 90.1% in assay [5]; 83.8% in assay [6]. Also, the values for the growth in [7], in assay [8] and in assay [9] were 86.3%, 98.4% and 101%, respectively.
On to `COc1cc2c(cc1NC(=O)C(F)(F)F)-c1ccc(NC(=O)C(F)(F)F)cc1C2`, for which the growth was 86.9% in assay [1]; 47.9% in [2]; 45.4% in assay [3]; 97.8% in [4]; 90.3% in assay [5]; 99.2% in assay [6]. Moreover, the growth is 92.2% in [7], 98.6% in assay [8] and 112% in [9].
For `O=C1c2ccccc2C(=O)c2c1ccc1c(=O)n(-c3ccccc3C(F)(F)F)nnc21`, the growth in [1] was 3.9% (active); in [2], 35.9%; in assay [3], 23.8%; in assay [4] it was 5.82% (active); in assay [5] it was 37.1%; in [6], 16.7%. In addition, the growth in [7] is 13.1%; in assay [8], 60.5%; in assay [9], 8.51% (active).
For `CCN(CC)CCOc1cccc2c1C(=O)c1ccccc1C2=O`, the growth in assay [1] was 88.2%; in assay [2] it was 93.8%; in assay [3] it was 82.5%; in [4], 101%; in assay [5] it was 71.2%; in assay [6], 84.3%. Besides, the growth in [7] is 90.6%; in assay [8], 93.1%; in assay [9], 68.6%.
Take `CCN(CC)CCCOc1cccc2c1C(=O)c1cccc(OCCCN(CC)CC)c1C2=O`: the growth was 38.2% in assay [1]; 42.8% in [2]; 48.1% in assay [3]; 16.5% in [4]; 21.2% in [5]; 43.8% in assay [6]. The growth in assay [7] was 22.3%; in assay [8], 40.8%; in [9], -12% (active).
Turning to `COc1cc(C2CC(c3ccccc3)=NN2C(C)=O)cc(OC)c1OC` (configuration not stated), the growth in [1] was 64.1%; in assay [2], 82.1%; in assay [3] it was 68.2%; in assay [4] it was 15.5%; in [5], 76.1%; in assay [6], 7.46% (active). Further, the growth is 54.7% in assay [7], 62.2% in [8] and 35.3% in assay [9].
Turning to `COc1ccc2c(c1)CC=C1[C@@H]2CC[C@]2(C)C(=O)/C(=N/O)C[C@@H]12`, the growth in assay [1] was 102%; in assay [2], 87.6%; in [3], 88.5%; in assay [4] it was 101%; in assay [5], 96.5%; in [6], 102%. For the same compound, the growth in assay [7] is 99.4%; in assay [8] it was 90.3%; in assay [9], 103%.
For `Nc1ccn(Cc2nnc(CCC(=O)c3nc4ccccc4[nH]3)o2)c(=O)n1`, the growth in assay [1] is 74.5%; in assay [2], 73.7%; in assay [3], 82%; in assay [4], 34.6%; in assay [5] it was 66.1%; in assay [6], 84.2%. For the same compound, the growth is 63.8% in assay [7], 97.2% in assay [8] and 103% in [9].
As for `Cc1ccc(NCCNCC(C)(C)O)c2c(=O)c3ccc(Cl)cc3sc12`, the growth in [1] is 52%; in [2], 76.6%; in [3] it was 80.1%; in assay [4] it was -73.7% (active); in [5] it was 21%; in assay [6], 49.4%. Further, the figures for the growth in assay [7], in assay [8] and in assay [9] were -42.9% (active), 54% and -79.2% (active), respectively.
On to `CCOC(=O)c1cc(C(=O)c2cc(OC)c(OC)c(OC)c2)n2c1ccc1c3cccnc3ccc12`, for which the growth was 77.4% in assay [1]; 82.3% in assay [2]; 61.9% in assay [3]; 82.2% in assay [4]; 55.5% in assay [5]; 22.8% in assay [6]. Further, the growth was 64% in assay [7], 78.5% in assay [8] and 36.6% in assay [9].
For the compound `COc1cc(/C=C/c2cc(/C=C/c3ccc(O)c(OC)c3)n(C(=O)Nc3ccccc3Cl)n2)ccc1O`, the growth in assay [1] was -25.8% (active); in [2], -3.72% (active); in [3], 8.39% (active); in assay [4], 7.39% (active); in [5], -14.4% (active); in [6] it was -18.7% (active). Moreover, the values for the growth in [7], in assay [8] and in assay [9] were 8.75% (active), -14.8% (active) and -73.5% (active), respectively.
`COc1ccc(-c2cc(-c3ccc(Cl)cc3)nc(SCCCC(=O)NO)n2)cc1`: the growth in [1] was 0.964% (active); in [2], -2.21% (active); in assay [3] it was 5.55% (active); in assay [4] it was 0.515% (active); in assay [5], 1.25% (active); in [6], -12.1% (active). The figures for the growth in assay [7], in assay [8] and in assay [9] were 5.47% (active), 3.69% (active) and 2.04% (active), respectively.
On to `CC(CN(C)C)Oc1ccc(OC(C)CN(C)C)c2c1C(=O)c1ccccc1C2=O` (configuration not stated), for which the growth in assay [1] is 41.6%; in assay [2], 44.5%; in assay [3] it was 49.3%; in assay [4], 17.2%; in [5] it was 49.1%; in assay [6], 41.1%. For the same compound, the growth in [7] is 22.5%; in [8], 51%; in [9] it was 3.02% (active).
For the compound `CCOC(=O)c1cc(C(=O)c2ccc(Cl)cc2)n2ccc(-c3cc[n+](CC(=O)c4ccc(OC)cc4)cc3)cc12`, the growth in assay [1] is 88.2%; in assay [2] it was 102%; in [3] it was 87.7%; in [4], 3.93% (active); in [5], 67.8%; in assay [6], 70.8%. In addition, the growth in assay [7] was 32.2%; in assay [8] it was 9.1% (active); in [9] it was 42.8%.
